# From PubChem BioAssay (EPA / NIEHS)
# The source made the active and inactive calls. Rule for the calls: active = hit-call score of the fitted dose curve at least 0.9, where 1 is the maximum; inactive = score below 0.9.
# Read-out: CD90, THY1 (gene 7070)
# Test: BSK_BF4T_CD90: BioMAP Diversity Plus: BF4T Assay for CD90 Biomarker Activity (AID 2284262)
# Conditions: primary human bronchial epithelial cells with fibroblasts
# Procedure: BSK_BF4T is a cell-based, multiplexed-readout assay that uses bronchial epithelial cells and dermal fibroblasts, a human vascular primary cell, with measurements taken at 24 hours after chemical dosing in a microplate: 96-well plate.BSK_BF4T_CD90 is an assay component measured in the BSK_BF4T assay. It measures CD90 antibody related to regulation of gene expression using ELISA technology.Data from the assay component BSK_BF4T_CD90 was analyzed at the endpoint, BSK_BF4T_CD90, in the positive analysis fitting direction relative to DMSO as the negative control and baseline of activity. Using a type of binding reporter, gain or loss-of-signal activity can be used to understand protein changes. To generalize the intended target to other relatable targets, this assay endpoint is annotated to the 'cytokine' intended target family, where the subfamily is 'inflammatory factor'.
# The levels of cell surface (or secreted, indicated by the prefix "s") biomarker endpoints were measured by ELISA. Overt cytotoxicity to cells in confluent adherent cultures (all systems other than the BT system) was assessed by measuring total protein levels using sulforhodamine B (SRB) staining in parallel cultures at the time of biomarker measurements, indicated as SRB endpoints. For proliferation assays for adherent cell types, individual cell types are cultured at sub-confluence and relative cell numbers quantified by SRB staining at time points optimized for each system (48 h: 3C and CASM3C systems; 72 h: BT and HDF3CGF systems; 96 h: SAg system). SRB was performed by staining cells with 0.1% SRB after fixation with 10% TCA and reading wells at 560 nm.Viability and proliferation of PBMC (T cells) was quantified by Alamar Blue reduction for the SAg and BT systems. For PBMC viability (referred to as PBMC Cytotoxicity within the assay endpoint names), cells were plated (75,000/well in a 96-well plate) and then chemical samples added for 1 h before addition of activators, SEB and TSST-1 (20 ng/mL final concentration each). Cells were incubated for 90 h. Then, Alamar Blue (20 uL/well) (Invitrogen, Cat DAL1100) was added for 6 h, and the plates were read with a fluorescence microplate reader at 546/580 nm (excitation/emission). For PBMC proliferation, cells were plated and activated as above but incubated for only 16 h prior to addition of Alamar Blue. Plates were read after 6 h.
row,SMILES,outcome
1,OCC(F)(F)OC(F)(F)C(F)(F)OC(F)(F)C(F)(F)OC(F)(F)F,inactive
2,OCC(F)(F)OC(F)(F)C(F)(F)OC(F)(F)CO,inactive
3,O=C(O)C=CC(F)(C(F)(F)F)C(F)(F)F,inactive
4,O=C(O)C(F)(F)C(F)(F)C(=O)O,inactive
5,O=C(O)C(F)(F)OC(F)(F)C(F)(F)OC(F)(F)F,inactive
6,FC(F)(F)C(F)(C(F)(F)F)C(F)(F)C(F)(F)CC1CO1 (centres undefined),inactive
7,CC(O)C(F)(F)C(F)(F)F (centres undefined),inactive
8,NC(=O)C(F)(F)C(F)(F)F,inactive
9,C=CC(=O)OCC(F)(F)C(F)F,inactive
10,O=C(O)C(F)(OC(F)(F)C(F)(F)C(F)(F)F)C(F)(F)F (centres undefined),inactive
11,OCC(F)(F)OC(F)(F)C(F)(F)OC(F)(F)C(F)(F)OC(F)(F)CO,inactive
12,COC(=O)C(F)(F)C(F)(F)OC(F)(C(F)(F)F)C(F)(F)OC(F)=C(F)F (centres undefined),inactive
13,O=C(O)C(F)(F)OC(F)(F)C(F)(F)OC(F)(F)C(=O)O,inactive
14,O=S(=O)(F)C(F)(F)C(F)(F)C(F)(F)C(F)(F)C(F)(F)C(F)(F)C(F)(F)C(F)(F)F,inactive
